According to the supplement of paper PMC4466140:

Molecular target: AgAbp1
Experiment: SPOT peptide array binding signal intensity (averaged, normalized) (arbitrary units (background-subtracted, floor 0; scale differs between SH3 domains)); higher = stronger binding of the SH3 domain to the peptide
How it was run: (§1)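 GST-SH3 fusions from four yeast species, purified on glutathione Sepharose, were incubated at 10 μg/ml overnight at 4°C on membranes of synthetic 15-mer peptides in which cysteines were replaced with serines. Binding signal is the normalized, background-subtracted spot intensity averaged over replicates, in domain-specific arbitrary units.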

Row | Binder | SPOT peptide array binding signal intensity
1 | NMLSRPRLAKLPSIR | 124

Molecular target: AgBbc1
Experiment: as above
How it was run: as §1

Row | Binder | SPOT peptide array binding signal intensity
2 | NMLSRPRLAKLPSIR | 16.5

Molecular target: AgBem1-D1
Experiment: as above
How it was run: as §1

Row | Binder | SPOT peptide array binding signal intensity
3 | NMLSRPRLAKLPSIR | 394

Molecular target: AgBzz1-D1
Experiment: as above
How it was run: as §1

Row | Binder | SPOT peptide array binding signal intensity
4 | NMLSRPRLAKLPSIR | 23

Molecular target: AgBzz1-D2
Experiment: as above
How it was run: as §1

Row | Binder | SPOT peptide array binding signal intensity
5 | NMLSRPRLAKLPSIR | 3

Molecular target: AgCyk3
Experiment: as above
How it was run: as §1

Row | Binder | SPOT peptide array binding signal intensity
6 | NMLSRPRLAKLPSIR | ≤ 0

Molecular target: AgFus1
Experiment: as above
How it was run: as §1

Row | Binder | SPOT peptide array binding signal intensity
7 | NMLSRPRLAKLPSIR | 458

Molecular target: AgHof1
Experiment: as above
How it was run: as §1

Row | Binder | SPOT peptide array binding signal intensity
8 | NMLSRPRLAKLPSIR | 331

Molecular target: AgHse1
Experiment: as above
How it was run: as §1

Row | Binder | SPOT peptide array binding signal intensity
9 | NMLSRPRLAKLPSIR | 2140

Molecular target: AgLsb1
Experiment: as above
How it was run: as §1

Row | Binder | SPOT peptide array binding signal intensity
10 | NMLSRPRLAKLPSIR | 3.25

Molecular target: AgLsb4
Experiment: as above
How it was run: as §1

Row | Binder | SPOT peptide array binding signal intensity
11 | NMLSRPRLAKLPSIR | 59

Molecular target: AgMyo5
Experiment: as above
How it was run: as §1

Row | Binder | SPOT peptide array binding signal intensity
12 | NMLSRPRLAKLPSIR | ≤ 0

Molecular target: AgNbp2
Experiment: as above
How it was run: as §1

Row | Binder | SPOT peptide array binding signal intensity
13 | NMLSRPRLAKLPSIR | 362

Molecular target: AgRvs167
Experiment: as above
How it was run: as §1

Row | Binder | SPOT peptide array binding signal intensity
14 | NMLSRPRLAKLPSIR | 4.33

Molecular target: AgSho1
Experiment: as above
How it was run: as §1

Row | Binder | SPOT peptide array binding signal intensity
15 | NMLSRPRLAKLPSIR | 388

Molecular target: AgSla1-D1-D2
Experiment: as above
How it was run: as §1

Row | Binder | SPOT peptide array binding signal intensity
16 | NMLSRPRLAKLPSIR | 27

Molecular target: AgSla1-D3
Experiment: as above
How it was run: as §1

Row | Binder | SPOT peptide array binding signal intensity
17 | NMLSRPRLAKLPSIR | 4.5

Molecular target: CaAbp1-D1
Experiment: as above
How it was run: as §1

Row | Binder | SPOT peptide array binding signal intensity
18 | NMLSRPRLAKLPSIR | 822

Molecular target: CaAbp1-D2
Experiment: as above
How it was run: as §1

Row | Binder | SPOT peptide array binding signal intensity
19 | NMLSRPRLAKLPSIR | 754

Molecular target: CaBbc1
Experiment: as above
How it was run: as §1

Row | Binder | SPOT peptide array binding signal intensity
20 | NMLSRPRLAKLPSIR | 165

Molecular target: CaBem1-D1
Experiment: as above
How it was run: as §1

Row | Binder | SPOT peptide array binding signal intensity
21 | NMLSRPRLAKLPSIR | 526

Molecular target: CaBzz1-D1
Experiment: as above
How it was run: as §1

Row | Binder | SPOT peptide array binding signal intensity
22 | NMLSRPRLAKLPSIR | 184

Molecular target: CaBzz1-D2
Experiment: as above
How it was run: as §1

Row | Binder | SPOT peptide array binding signal intensity
23 | NMLSRPRLAKLPSIR | 69.8

Molecular target: CaCyk3
Experiment: as above
How it was run: as §1

Row | Binder | SPOT peptide array binding signal intensity
24 | NMLSRPRLAKLPSIR | 46

Molecular target: CaFus1
Experiment: as above
How it was run: as §1

Row | Binder | SPOT peptide array binding signal intensity
25 | NMLSRPRLAKLPSIR | 1210

Molecular target: CaHof1
Experiment: as above
How it was run: as §1

Row | Binder | SPOT peptide array binding signal intensity
26 | NMLSRPRLAKLPSIR | 0.25

Molecular target: CaHse1
Experiment: as above
How it was run: as §1

Row | Binder | SPOT peptide array binding signal intensity
27 | NMLSRPRLAKLPSIR | 183

Molecular target: CaLsb1
Experiment: as above
How it was run: as §1

Row | Binder | SPOT peptide array binding signal intensity
28 | NMLSRPRLAKLPSIR | 2

Molecular target: CaLsb4
Experiment: as above
How it was run: as §1

Row | Binder | SPOT peptide array binding signal intensity
29 | NMLSRPRLAKLPSIR | 290

Molecular target: CaMyo5
Experiment: as above
How it was run: as §1

Row | Binder | SPOT peptide array binding signal intensity
30 | NMLSRPRLAKLPSIR | 46.5

Molecular target: CaNbp2
Experiment: as above
How it was run: as §1

Row | Binder | SPOT peptide array binding signal intensity
31 | NMLSRPRLAKLPSIR | 1250

Molecular target: CaRvs167
Experiment: as above
How it was run: as §1

Row | Binder | SPOT peptide array binding signal intensity
32 | NMLSRPRLAKLPSIR | 97.2

Molecular target: CaRvs167-3
Experiment: as above
How it was run: as §1

Row | Binder | SPOT peptide array binding signal intensity
33 | NMLSRPRLAKLPSIR | 60.5

Molecular target: CaSho1
Experiment: as above
How it was run: as §1

Row | Binder | SPOT peptide array binding signal intensity
34 | NMLSRPRLAKLPSIR | 1490

Molecular target: CaSla1-D1-D2
Experiment: as above
How it was run: as §1

Row | Binder | SPOT peptide array binding signal intensity
35 | NMLSRPRLAKLPSIR | 663

Molecular target: CaSla1-D3
Experiment: as above
How it was run: as §1

Row | Binder | SPOT peptide array binding signal intensity
36 | NMLSRPRLAKLPSIR | 254

Molecular target: ScAbp1
Experiment: as above
How it was run: as §1

Row | Binder | SPOT peptide array binding signal intensity
37 | NMLSRPRLAKLPSIR | 424

Molecular target: ScBbc1
Experiment: as above
How it was run: as §1

Row | Binder | SPOT peptide array binding signal intensity
38 | NMLSRPRLAKLPSIR | 3.5

Molecular target: ScBem1-D1
Experiment: as above
How it was run: as §1

Row | Binder | SPOT peptide array binding signal intensity
39 | NMLSRPRLAKLPSIR | 21

Molecular target: ScBzz1-D1
Experiment: as above
How it was run: as §1

Row | Binder | SPOT peptide array binding signal intensity
40 | NMLSRPRLAKLPSIR | 22

Molecular target: ScBzz1-D2
Experiment: as above
How it was run: as §1

Row | Binder | SPOT peptide array binding signal intensity
41 | NMLSRPRLAKLPSIR | 29.5

Molecular target: ScCyk3
Experiment: as above
How it was run: as §1

Row | Binder | SPOT peptide array binding signal intensity
42 | NMLSRPRLAKLPSIR | 35

Molecular target: ScFus1
Experiment: as above
How it was run: as §1

Row | Binder | SPOT peptide array binding signal intensity
43 | NMLSRPRLAKLPSIR | 826

Molecular target: ScHof1
Experiment: as above
How it was run: as §1

Row | Binder | SPOT peptide array binding signal intensity
44 | NMLSRPRLAKLPSIR | 28

Molecular target: ScHse1
Experiment: as above
How it was run: as §1

Row | Binder | SPOT peptide array binding signal intensity
45 | NMLSRPRLAKLPSIR | 2110

Molecular target: ScLsb1
Experiment: as above
How it was run: as §1

Row | Binder | SPOT peptide array binding signal intensity
46 | NMLSRPRLAKLPSIR | 71.5

Molecular target: ScLsb2
Experiment: as above
How it was run: as §1

Row | Binder | SPOT peptide array binding signal intensity
47 | NMLSRPRLAKLPSIR | ≤ 0

Molecular target: ScLsb3
Experiment: as above
How it was run: as §1

Row | Binder | SPOT peptide array binding signal intensity
48 | NMLSRPRLAKLPSIR | 570

Molecular target: ScLsb4
Experiment: as above
How it was run: as §1

Row | Binder | SPOT peptide array binding signal intensity
49 | NMLSRPRLAKLPSIR | 112

Molecular target: ScMyo3
Experiment: as above
How it was run: as §1

Row | Binder | SPOT peptide array binding signal intensity
50 | NMLSRPRLAKLPSIR | 13.5

Molecular target: ScMyo5
Experiment: as above
How it was run: as §1

Row | Binder | SPOT peptide array binding signal intensity
51 | NMLSRPRLAKLPSIR | ≤ 0

Molecular target: ScNbp2
Experiment: as above
How it was run: as §1

Row | Binder | SPOT peptide array binding signal intensity
52 | NMLSRPRLAKLPSIR | 370

Molecular target: ScPex13
Experiment: as above
How it was run: as §1

Row | Binder | SPOT peptide array binding signal intensity
53 | NMLSRPRLAKLPSIR | 142

Molecular target: ScRvs167
Experiment: as above
How it was run: as §1

Row | Binder | SPOT peptide array binding signal intensity
54 | NMLSRPRLAKLPSIR | 43

Molecular target: ScSho1
Experiment: as above
How it was run: as §1

Row | Binder | SPOT peptide array binding signal intensity
55 | NMLSRPRLAKLPSIR | 962

Molecular target: ScSla1-D1-D2
Experiment: as above
How it was run: as §1

Row | Binder | SPOT peptide array binding signal intensity
56 | NMLSRPRLAKLPSIR | 389

Molecular target: ScSla1-D3
Experiment: as above
How it was run: as §1

Row | Binder | SPOT peptide array binding signal intensity
57 | NMLSRPRLAKLPSIR | 418

Molecular target: SpAbp1-D1
Experiment: as above
How it was run: as §1

Row | Binder | SPOT peptide array binding signal intensity
58 | NMLSRPRLAKLPSIR | 610

Molecular target: SpBbc1
Experiment: as above
How it was run: as §1

Row | Binder | SPOT peptide array binding signal intensity
59 | NMLSRPRLAKLPSIR | 1

Molecular target: SpBzz1-D1
Experiment: as above
How it was run: as §1

Row | Binder | SPOT peptide array binding signal intensity
60 | NMLSRPRLAKLPSIR | 333

Molecular target: SpBzz1-D2
Experiment: as above
How it was run: as §1

Row | Binder | SPOT peptide array binding signal intensity
61 | NMLSRPRLAKLPSIR | 13

Molecular target: SpCyk3
Experiment: as above
How it was run: as §1

Row | Binder | SPOT peptide array binding signal intensity
62 | NMLSRPRLAKLPSIR | 3

Molecular target: SpHof1
Experiment: as above
How it was run: as §1

Row | Binder | SPOT peptide array binding signal intensity
63 | NMLSRPRLAKLPSIR | 100

Molecular target: SpHof1-2
Experiment: as above
How it was run: as §1

Row | Binder | SPOT peptide array binding signal intensity
64 | NMLSRPRLAKLPSIR | 59.2

Molecular target: SpHof1-3
Experiment: as above
How it was run: as §1

Row | Binder | SPOT peptide array binding signal intensity
65 | NMLSRPRLAKLPSIR | 1590

Molecular target: SpHse1
Experiment: as above
How it was run: as §1

Row | Binder | SPOT peptide array binding signal intensity
66 | NMLSRPRLAKLPSIR | 2030

Molecular target: SpLsb1
Experiment: as above
How it was run: as §1

Row | Binder | SPOT peptide array binding signal intensity
67 | NMLSRPRLAKLPSIR | 10.5

Molecular target: SpLsb4
Experiment: as above
How it was run: as §1

Row | Binder | SPOT peptide array binding signal intensity
68 | NMLSRPRLAKLPSIR | 859

Molecular target: SpMyo1
Experiment: as above
How it was run: as §1

Row | Binder | SPOT peptide array binding signal intensity
69 | NMLSRPRLAKLPSIR | 24.8

Molecular target: SpNbp2
Experiment: as above
How it was run: as §1

Row | Binder | SPOT peptide array binding signal intensity
70 | NMLSRPRLAKLPSIR | 577

Molecular target: SpPex13
Experiment: as above
How it was run: as §1

Row | Binder | SPOT peptide array binding signal intensity
71 | NMLSRPRLAKLPSIR | 74

Molecular target: SpRvs167
Experiment: as above
How it was run: as §1

Row | Binder | SPOT peptide array binding signal intensity
72 | NMLSRPRLAKLPSIR | 32.2

Molecular target: SpSla1-D1-D2
Experiment: as above
How it was run: as §1

Row | Binder | SPOT peptide array binding signal intensity
73 | NMLSRPRLAKLPSIR | 8

Molecular target: SpSla1-D3
Experiment: as above
How it was run: as §1

Row | Binder | SPOT peptide array binding signal intensity
74 | NMLSRPRLAKLPSIR | 194
